From PubChem BioAssay (NCATS) come the findings set out here.

Structures are written as SMILES. “And” between values parts separate entries of the source, which are not always exact repeats. Identical values can stand only once. Inconclusive results are not listed. The source made the active and inactive calls. Unless noted, the call rests on the fitted dose curve; in most records, active means well fitted curve in the direction sought with a large enough effect; inconclusive means small, poorly fitted or top-dose-only effect, or another doubt; inactive means no such curve, though single readings can be large; an effect the other way counts as inactive or inconclusive.

A short description of assay [1]: High-throughput drug toxicity screening in the BPDCN cell line Gen2.2 (AID 1224824; call rule not given here;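 further: cells exposed to compounds for 48 h before reading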). The settings on record: Gen2.2 BPDCN cells; at 45.8 µM (top of the series) unless noted. In short, it runs like this: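 Gen2.2 cells, 500 per well in phenol red-free RPMI with 10% FBS, exposed to compounds 48 h at 37 C, 5% CO2; viability by CellTiter-Glo luminescence. Percent activity scaled to DMSO (100%) and 9.2 uM bortezomib final (0%).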

A short description of assay [2]: High-throughput drug toxicity screening in the BPDCN cell line Cal-1 (AID 1224825; call rule not given here). Particulars: Cal-1 BPDCN cell viability, qHTS; at 45.8 µM (top of the series) unless noted. The method, boiled down: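 500 Cal-1 cells/well, RPMI + glutamine + 10% FBS (phenol red-free); cpd added by pin tool; 48 h, 37C, 5% CO2; CTG 15 min RT, lumi read. Normalised: DMSO 100%, bortezomib 9.2 uM 0%.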
Background: In qHTS, concentration-response curves come from the screen itself.

The nature of assay [3]: qHTS assay for measurement of the activity of small molecule inhibitors on Zika virus induced Caspase-3 activity in human iPSC derived neural progenitor cells (hNPCs) (AID 1224857). Further: % of control where 0% means no effect; nearly all actives have a fitted effect of over 65% in size. In short, it runs like this: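 After overnight (16–20 h) culture at 350 cells/well, hNPCs get compound, then ZIKV 2 FFU/cell one hour later. Six hours on, Caspase-Glo 3/7 is added and luminescence measured.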

Assay [4] is described as follows: qHTS assay for measurement of the activity of small molecule inhibitors on Zika virus induced Caspase-3 activity in human astrocytoma cells (AID 1224859).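 Further: plate controls were ZIKV-infected untreated cells for no effect and uninfected cells for full effect.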 The method, boiled down:
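Inhibition of Zika-induced caspase-3/7 activity: SNB-19 cells, 1 h compound pretreatment, ZIKV 2 FFU/cell for 6 h at 37 C, Caspase-Glo luminescence read-out.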

A short description of assay [5]: qHTS Screen of the MIPE 4.0 Collection Against Ewings Sarcoma (RDES) (AID 1259252). Further: nearly all actives have a fitted effect of over 35% in size. Further: potency means the concentration at half of the fitted maximal effect. The method, boiled down: (§1)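 CellTiter-Glo luminescence after 48 h compound exposure (titration) gave viability; percent activity used DMSO-treated cells as no inhibition and medium-only wells as full inhibition. Cells grown in RPMI/5% FBS, dosed 4 h post-seeding.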
The nature of assay [6]: qHTS Screen of the MIPE 4.0 Collection Against Ewings Sarcoma (TC71) (AID 1259253). Further: potency means the concentration at half of the fitted maximal effect; nearly all actives have a fitted effect of over 40% in size. The method, boiled down:
as §1

A short description of assay [7]: qHTS Screen of the MIPE 4.0 Collection Against Ewings Sarcoma (EW8) (AID 1259255). Further: nearly all actives have a fitted effect of over 35% in size. Further: potency means the concentration at half of the fitted maximal effect.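 On viability: 100% = DMSO-treated cells and 0% = medium-only wells without cells.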 The method, boiled down: as §1
A short description of assay [8]: qHTS Screen of the MIPE 4.0 Collection Against Ewings Sarcoma (TC32) (AID 1259256). Further: nearly all actives have a fitted effect of over 45% in size. Further: potency means the concentration at half of the fitted maximal effect. The method, boiled down:
as §1

Assay [9] can be described thus: P-glycoprotein substrates identified in KB-8-5-11 adenocarcinoma cell line, qHTS therapeutic library screen (AID 1346987). Further: nearly all actives have a fitted effect of over 65% in size. Further: potency means the concentration at half of the fitted maximal effect. The method, boiled down:
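Steps: plate 500 KB-8-5-11 cells/well in DMEM + 10% FCS (colchicine removed); pin compounds in dose-response; incubate 72 h, 37 degree C, 5% CO2; add CellTiter-Glo, 5 min; read luminescence.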

Assay [10] deals with Atrial natriuretic peptide receptor 2 (Homo sapiens) (UniProt P20594). In words: Natriuretic polypeptide receptor (hNpr2) antagonism - Pilot subtype selectivity assay (AID 1347050; calls by dose curve; further: on the % scale 0 is the no-effect control and ±100 the full control effect). The method, boiled down:
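Pilot selectivity screen against hNpr2: HEK293 cGMP-sensor cells are treated with LOPAC1280 compounds, then with hNppC peptide at 1 nM final. The cGMP-driven luminescence change over 20 min at room temperature is the read-out.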

Assay [11] can be described thus: qHTS assay to identify small molecule inhibitors of chordoma cells - UCH-1 (AID 1259355). Further: nearly all actives have a fitted effect of over 55% in size. Further: potency means the concentration at half of the fitted maximal effect. The method, boiled down:
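Seed 800 cells per well; incubate overnight at 37 C, 5% CO2. Add test compounds (15 concentrations), then the auranofin–topoisomerase-agent combination. Incubate 48hr, add CellTiter-Glo, wait 30min, read luminescence.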

A short description of assay [12]: Identifying Small Molecule Inhibitors of Pancreatic Cancer Stem Cells (A2780, Spheroid) (AID 1259357).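 Further: compound exposure lasted 48 h before the ATP luminescence read.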 Further: potency means the concentration at half of the fitted maximal effect. Particulars: Potency: A2780 spheroid viability. In short, it runs like this:
(§2)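 Cytotoxicity read by CellTiter-Glo luminescence after 48 h compound exposure at 37C; percent activity scaled between DMSO-treated cells and cell-free wells. Spheroid formats used cells pre-formed 14 days in stem cell media on hydrogel.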

A short description of assay [13]: Identifying Small Molecule Inhibitors of Pancreatic Cancer Stem Cells (A278, Adherent) (AID 1259361). Further: nearly all actives have a fitted effect of over 35% in size. In short, it runs like this:
as §2

Assay [14] can be described thus: qHTS assay to identify small molecule inhibitors of chordoma cells - UCH-2 (AID 1259356). Further: on the % scale 0 is the no-effect control and ±100 the full control effect.
Assay [15] is described as follows: P-glycoprotein substrates identified in KB-3-1 adenocarcinoma cell line, qHTS therapeutic library screen (AID 1346986). Further: nearly all actives have a fitted effect of over 60% in size. The settings on record: KB-3-1 parental cells viability, CellTiter-Glo, 72 h; at 44.5 µM (top of the series). The method, boiled down: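 Cells seeded 500/well in DMEM/10% FCS; compounds pinned in dose-response; 72 h incubation; CellTiter-Glo added, 5 min, luminescence. KB-8-5-11 run ±tariquidar to test reversal of P-gp resistance.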

Assay [16] can be described thus: Identifying Small Molecule Inhibitors of Pancreatic Cancer Stem Cells (SN12C, Adherent) (AID 1259358).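 Further: potency means the concentration at half of the fitted maximal effect; cell survival measured after 48 h of compound exposure.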 The method, boiled down:
as §2

Assay [17] is described as follows: Identifying Small Molecule Inhibitors of Pancreatic Cancer Stem Cells (SN12C, Spheroid) (AID 1259360). Further: potency means the concentration at half of the fitted maximal effect. The settings on record: Potency: SN12C spheroid viability. The method, boiled down: as §2

Sequence of Atrial natriuretic peptide receptor 2 (Homo sapiens) (P20594 whole entry, looked up): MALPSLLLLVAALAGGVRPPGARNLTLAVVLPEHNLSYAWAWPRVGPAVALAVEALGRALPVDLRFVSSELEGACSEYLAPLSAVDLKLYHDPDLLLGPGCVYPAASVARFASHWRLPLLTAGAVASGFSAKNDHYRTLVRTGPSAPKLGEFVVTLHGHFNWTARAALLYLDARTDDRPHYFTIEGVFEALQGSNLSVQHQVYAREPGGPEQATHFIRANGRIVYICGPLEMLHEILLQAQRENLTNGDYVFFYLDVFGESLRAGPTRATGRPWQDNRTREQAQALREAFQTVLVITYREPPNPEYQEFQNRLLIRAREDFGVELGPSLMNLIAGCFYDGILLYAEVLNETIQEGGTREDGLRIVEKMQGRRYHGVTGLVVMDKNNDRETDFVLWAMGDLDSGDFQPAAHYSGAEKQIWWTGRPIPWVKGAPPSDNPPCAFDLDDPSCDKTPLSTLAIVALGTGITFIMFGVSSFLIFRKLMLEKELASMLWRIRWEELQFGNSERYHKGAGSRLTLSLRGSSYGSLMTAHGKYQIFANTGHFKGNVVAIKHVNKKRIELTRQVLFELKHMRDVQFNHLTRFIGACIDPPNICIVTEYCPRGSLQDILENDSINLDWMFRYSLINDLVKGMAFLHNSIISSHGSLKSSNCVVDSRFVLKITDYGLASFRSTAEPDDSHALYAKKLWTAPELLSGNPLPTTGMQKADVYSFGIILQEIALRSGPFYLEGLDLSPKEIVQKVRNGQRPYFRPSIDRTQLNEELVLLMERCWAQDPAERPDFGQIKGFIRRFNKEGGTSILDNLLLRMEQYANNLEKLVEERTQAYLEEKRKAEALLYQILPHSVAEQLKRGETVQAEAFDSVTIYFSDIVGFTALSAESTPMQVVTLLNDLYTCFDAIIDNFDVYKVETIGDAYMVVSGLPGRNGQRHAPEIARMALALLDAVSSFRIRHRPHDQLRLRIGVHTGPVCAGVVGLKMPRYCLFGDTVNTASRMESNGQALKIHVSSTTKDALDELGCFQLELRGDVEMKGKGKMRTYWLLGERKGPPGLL

With `CC(=O)[C@H]1CC[C@H]2[C@@H]3CCC4=CC(=O)CC[C@]4(C)[C@H]3CC[C@]12C`, the cell viability, % of control (lower = more cytotoxic) in [1] is 83%. Also, in [2], the viability (% of control) is 79.9%. The Potency result in assay [3], in assay [4] and in assay [10] was “inactive” in each case. Further, the Potency in [5] was 3.32 µM (active); in [6], 3.32 µM (active); in assay [7] it was 9.35 µM (active); in assay [8], 3.72 µM (active); in assay [9], 11.8 µM (active).
Consider `COc1cc2c(Nc3ccc(Br)cc3F)ncnc2cc1OCC1CCN(C)CC1`, for which the cell viability, % of control (lower = more cytotoxic) in [1] is 3.75%. Also, in assay [2], the viability (% of control) is 5.58%. In addition, the Potency entry in assay [3], in assay [4], in [12] and in assay [9] was “inactive” in each case. Moreover, the Potency in assay [5] is 16.6 µM (active); in assay [6] it was 5.9 µM (active); in assay [7], 5.26 µM (active); in assay [11], 5.01 µM (active). The IC50 (viability decrease) in [13] is 18.7 µM (active).
For `O=NN(CCCl)C(=O)NC1CCCCC1`, the cell viability, % of control (lower = more cytotoxic) in [1] came out at 110%. Further, the viability (% of control) in assay [2] turned out to be 102%. The Potency result in [3], in assay [4], in assay [5], in [7], in [8] and in [11] was “inactive” in each case. For the same compound, the Potency result in assay [14] and in assay [9] was “inactive” throughout. Moreover, the outcome in [15] was inactive.
Turning to `CNC(=O)c1cc(Oc2ccc(NC(=O)Nc3ccc(Cl)c(C(F)(F)F)c3)cc2)ccn1`, the cell viability, % of control (lower = more cytotoxic) in assay [1] is 2.89%. Also, the viability (% of control) in assay [2] was 9.69%. In addition, the Potency result in [3] and in [4] was “inactive” in each case. Besides, the Potency in assay [5] is 1.18 µM (active); in [6], 2.35 µM (active); in assay [7] it was 18.7 µM (active); in assay [12] it was 20.9 µM (active); in [16], 20.9 µM (active); in assay [17], 18.7 µM (active). The Potency in assay [9] was 11.8 µM (active) and 8.2 µM (active) and 6.51 µM (active). Also, in assay [13], the IC50 (viability decrease) is 18.7 µM (active).
As for `CC(C)Cn1cnc2c(N)nc3ccccc3c21`, in [1], the cell viability, % of control (lower = more cytotoxic) was 11.8%. The viability (% of control) in assay [2] is 3.23%. Further, the Potency result in assay [3], in [4], in [11] and in assay [9] was “inactive” each time. The Potency is 16.6 µM (active) in assay [5], 7.43 µM (active) in assay [7] and 18.7 µM (active) in [8].
Consider `CCCCc1oc2ccc(NS(C)(=O)=O)cc2c1C(=O)c1ccc(OCCCN(CCCC)CCCC)cc1`, for which the cell viability, % of control (lower = more cytotoxic) in [1] was found to be 5.11%. For the same compound, the viability (% of control) in assay [2] was found to be 4.81%. Besides, the Potency entry in [3] and in assay [4] was “inactive” throughout. Besides, the Potency in assay [5] was 23.5 µM (active); in assay [6] it was 20.9 µM (active); in assay [7], 16.6 µM (active); in assay [8], 20.9 µM (active); in assay [9] it was 26.4 µM (active) and 16.4 µM (active).
Turning to `CCC(C)(C)c1ccc(CC(C)CN2C[C@@H](C)O[C@@H](C)C2)cc1` (some centres not stated), the cell viability, % of control (lower = more cytotoxic) in assay [1] turned out to be 129%. In addition, the viability (% of control) in [2] is 108%. For the same compound, the Potency result in [3], in [4], in assay [5], in [7], in [8] and in [11] was “inactive” each time. The Potency entry in assay [14] and in assay [9] was “inactive” in each case.
As to `CC(C)OC(=O)OCOP(=O)(CO[C@H](C)Cn1cnc2c(N)ncnc21)OCOC(=O)OC(C)C`, the cell viability, % of control (lower = more cytotoxic) in [1] was found to be 162%. The viability (% of control) in assay [2] was 42.8%. Besides, the Potency result in assay [3], in assay [4], in assay [5] and in [9] was “inactive” each time. Further, the figures for the Potency in [6] and in assay [7] were 18.7 µM (active) and 23.5 µM (active), respectively. The outcome in [15] was inactive.
`COc1cccc(N(C)C(=S)Oc2ccc3c(c2)CCCC3)n1`: the cell viability, % of control (lower = more cytotoxic) in [1] was determined as 245%. Besides, the viability (% of control) in assay [2] is 76.1%. Besides, the Potency result in assay [3], in assay [4], in assay [5], in assay [7], in assay [8] and in assay [11] was “inactive” throughout. The Potency result in assay [14] and in assay [9] was “inactive” throughout.
`CCn1cc(C(=O)O)c(=O)c2cc(F)c(N3CCNCC3)cc21`: the cell viability, % of control (lower = more cytotoxic) in assay [1] turned out to be 113%. Further, the viability (% of control) in assay [2] was 104%. Besides, the Potency result in assay [3], in assay [4], in assay [5], in assay [7], in assay [8] and in assay [11] was “inactive” throughout. Besides, the Potency entry in assay [14] and in [9] was “inactive” in each case. Further, the result in assay [15] was inactive.
